A short description of assay [1]: Nuclear factor erythroid 2-related factor 2/antioxidant responsive element (Nrf2/ARE) small molecule agonists: qHTS cell viability counter screen in human keratinocytes (AID 1919968; active = well fitted curve in the direction sought with a large enough effect in the repeat runs; an effect the other way counts as inactive or inconclusive; also: nearly all actives have a fitted effect of over 55% in size). In a few lines: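 Cytotoxicity was multiplexed with the Nrf2/ARE luciferase assay in the same wells. Stably transfected HaCaT keratinocytes were treated with test compounds for 23 h at 37 C. Cell viability was then measured by CellTiter-Fluor fluorescence.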
(In general: qHTS replaces the single test concentration by a dilution series.)

Assay [2] can be described thus: Nuclear factor erythroid 2-related factor 2/antioxidant responsive element (Nrf2/ARE) small molecule agonists: luciferase reporter gene qHTS assay in human keratinocytes (AID 1919969). Also: nearly all actives have a fitted effect of over 35% in size. Also: potency is read from the fitted curve at half-maximal effect. On the technique in general: Reporter assays use an easily measured gene product as a stand-in for the process of interest.
For assay [3], the target named is Gonadotropin-releasing hormone receptor (Homo sapiens) (UniProt P30968). As to the kind of experiment: Human gonadotropin-releasing hormone receptor (GnRHR) small molecule agonists, calcium flux assay in GnRHR-HEK293 cells (AID 1920063). Also: nearly all actives have a fitted effect of over 35% in size. The gist of the method:
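Agonist activity was measured as intracellular calcium flux in HEK293 cells engineered to stably express human GnRHR. After dye loading for 1 hour at 37 C, compounds in DMSO were added and fluorescence was followed for 3 minutes.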
A general note: A change in cytosolic calcium serves as a functional read-out for many receptors and channels.

Assay [4] addresses KiSS-1 receptor (Homo sapiens) (UniProt Q969F8). Description: Human kisspeptin (KISS1R) small molecule agonists, calcium flux assay in KISS1R-HEK293 cells (AID 1920064; active = well fitted curve in the direction sought with a large enough effect in the repeat runs; an effect the other way counts as inactive or inconclusive). In a few lines:
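Agonist activity is monitored as intracellular calcium rise in engineered HEK293 cells carrying human KISS1R. Cells are dye-loaded for 1 h at 37 C before compound addition, and fluorescence is recorded for 3 min.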

The nature of assay [5]: G protein-coupled receptor (GPCR) small molecule agonists, calcium flux assay: HEK293 wild type cell line counter screen (AID 1920065). The gist of the method:
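Seed cells, incubate 18 h (37 C, 5% CO2); add calcium dye, 1 h at 37 C; pin-transfer compounds, ATP control or DMSO; read fluorescence 480/540 nm each second for 3 min.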

Assay [6] in a line: p53 small molecule agonists, cell-based qHTS assay with human liver microsomes: qHTS cell viability counter screen (AID 1963579). Also: nearly all actives have a fitted effect of over 45% in size. The gist of the method: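 In this multiplexed counter screen, the reporter plates were subsequently treated with CellTiter-Glo so that cell viability, reflected by luminescence, could be recorded for p53RE-bla cells dosed 16 h with compounds under microsomal activation (HLM and NADPH).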

Assay [7] is described as follows: p53 small molecule agonists, cell-based qHTS assay: qHTS cell viability counter screen (AID 1963581). Also: nearly all actives have a fitted effect of over 45% in size. In a few lines:
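Viability was counter-screened in parallel with the p53 agonist reporter by measuring intracellular ATP luminescence in the same HCT-116 p53RE-bla wells after 16 h compound treatment at 37 C.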

Assay [8] concerns the target 5-hydroxytryptamine receptor 2A (Homo sapiens) (UniProt P28223). Description: 5-hydroxytryptamine receptor 2A (HTR2A) small molecule antagonists, cell-based qHTS assay (AID 1963586). Also: nearly all actives have a fitted effect of over 45% in size. In a few lines:
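CHO cells stably expressing human HTR2A were plated for 18 h at 37 C, then loaded with calcium dye for 1 h. Compounds were preincubated 5 min at room temperature before DOI (4 nM solution) was added. Kinetic fluorescence was read for 3 min.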

For assay [9] the target is unchanged. Description: 5-hydroxytryptamine receptor 2A (HTR2A) small molecule agonists, cell-based qHTS assay (AID 1963587). Also: nearly all actives have a fitted effect of over 30% in size. The gist of the method:
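HTR2A-CHO cells, plated 18 h at 37 C/5% CO2, dye-loaded 1 h at 37 C; compounds in DMSO added by pin tool (agonist mode). Intracellular calcium flux read as kinetic fluorescence on FDSS over 2 min at 1 s intervals.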

Assay [10] addresses Muscarinic acetylcholine receptor M1 (Homo sapiens) (UniProt P11229). As to the kind of experiment: Cholinergic receptor muscarinic 1 (CHRM1) small molecule antagonists, cell-based qHTS assay (AID 1963588). Also: nearly all actives have a fitted effect of over 40% in size. The gist of the method:
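Compounds were tested at 15 concentrations in three independent runs. Dye-loaded CHRM1-CHO cells were exposed 5 min at room temperature before stimulation by acetylcholine added at 50nM. Intracellular calcium was read kinetically on FDSS for 3 min.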

Assay [11] has the same target. As to the kind of experiment: Cholinergic receptor muscarinic 1 (CHRM1) small molecule agonists, cell-based qHTS assay (AID 1963589). Also: nearly all actives have a fitted effect of over 35% in size. The gist of the method: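 Cells were plated and incubated 18 h at 37 C/5% CO2, loaded with calcium dye for 1 h at 37 C, then treated with compounds in DMSO. Fluorescence was recorded kinetically at 1 sec intervals.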
Assay [12] can be described thus: cAMP Responsive Elements (CRE) small molecule agonists, cell-based qHTS assay (AID 1963590). The gist of the method:
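Cells carrying a CRE-driven beta-lactamase reporter (HEK 293T) are seeded, incubated overnight (18 h), and treated with test compounds for 3 h at 37 C; reporter activity is then detected with a FRET substrate after 2 h at room temperature.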

Assay [13] can be described thus: cAMP Responsive Elements (CRE) small molecule antagonists, cell-based qHTS assay (AID 1963591; active = well fitted inhibition curve with a large enough effect in the signal ratio in the repeat runs, not every such curve was filed as active; the % refers to the signal ratio). In a few lines:
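Cells (CRE-bla HEK 293T, DMEM with 10% dialyzed FBS and 25 mM HEPES) are seeded and incubated 18 h. Compounds are added with NKH477 agonist at 0.25 uM final for 3 h, then FRET substrate for 2 h.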

In assay [14] the target is Beta-2 adrenergic receptor (Homo sapiens) (UniProt P07550). As to the kind of experiment: Adrenergic beta2 receptor (ADRB2) small molecule antagonists, cell-based qHTS assay (AID 1963592). Also: series mostly up to about 92 µM; nearly all actives have a fitted effect of over 50% in size. In a few lines:
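Assay format: CHO-ADRB2 cells, 18-20hr seeding at 37C/5% CO2, then compound plus 1nM isoproterenol agonist mix for 0.5hr RT. Homogeneous time-resolved fluorescence cAMP detection after 1hr, expressed as 665/615 nm ratio.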

Assay [15] shares this target. Description: Adrenergic beta2 receptor (ADRB2) small molecule agonists, cell-based qHTS assay (AID 1963593).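 Also: CHO cells stably overexpressing human ADRB2.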 The gist of the method: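 CHO cells stably over-expressing ADRB2 were plated overnight at 37C, then dosed with compounds plus a stimulation mix containing 100uM IBMX and 25uM Ro-20-1724 for 0.5hr at room temperature. cAMP was measured by HTRF competition, 1hr.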

Assay [16] deals with D(2) dopamine receptor (Homo sapiens) (UniProt P14416). As to the kind of experiment: Dopamine D2 receptor (DRD2) small molecule agonists, cell-based qHTS assay (AID 1963594). Also: nearly all actives have a fitted effect of over 35% in size. The gist of the method:
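HEK293 cells stably expressing DRD2 were cultured 24 h at 37 C, then given Ro20-1724 (0.1 mM final) and compounds for 10 min at room temperature. NKH477 (200nM) was then added for 30 min. cAMP was read by HTRF.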

For assay [17] the target is unchanged. As to the kind of experiment: Dopamine D2 receptor (DRD2) small molecule antagonists, cell-based qHTS assay (AID 1963595; active = well fitted inhibition curve with a large enough effect in the signal ratio in the repeat runs, with a control signal flat; the % refers to the signal ratio). In a few lines:
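Stable D2 receptor HEK293 line, 24 h after seeding. Compound preincubated 10 min, then quinpirole (12 nM) with forskolin analogue NKH477 (200 nM), 30 min, room temperature. Detection by time-resolved FRET of cAMP.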

Assay [18] in a line: p53 small molecule agonists, cell-based qHTS assay with rat liver microsomes: qHTS cell viability counter screen (AID 1963580). Also: nearly all actives have a fitted effect of over 45% in size. Also: potency is read from the fitted curve at half-maximal effect. The gist of the method: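 Luminescent ATP readout (CellTiter-Glo, 30 min at room temperature) reports viability of p53RE-bla HCT-116 cells after 16 h at 37 C with test compounds under metabolic activation by rat liver microsomes and NADPH at 0.5 mg/mL final each.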

A short description of assay [19]: p53 small molecule agonists, cell-based qHTS assay with human liver microsomes (AID 1963577).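 Also: p53 response element beta-lactamase reporter cells with liver microsomes plus NADPH.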 In a few lines: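 16 h, 37 C exposure of p53RE-bla cells to compounds with human liver microsomes and NADPH (0.5 mg/mL final each); detection via LiveBLAzer mixture, 2 h dark at room temperature.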
The nature of assay [20]: p53 small molecule agonists, cell-based qHTS assay (AID 1963582; active = well fitted activation curve with a large enough effect in the signal ratio in the repeat runs, not every such curve was filed as active; the % refers to the signal ratio). The gist of the method: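 Cells carrying a p53-responsive bla reporter are treated with test compounds for 16 h at 37 C; beta-lactamase activity is then detected with LiveBLAzer B/G FRET substrate after 2 h at room temperature.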

Results filed as inconclusive are left out. More than one record can exist for a structure, and the calls need not agree. Activity calls are given as the source filed them. Unless noted, calls follow the shape of the full dose curve.

Sequence of Beta-2 adrenergic receptor (Homo sapiens) (P07550 whole entry, looked up): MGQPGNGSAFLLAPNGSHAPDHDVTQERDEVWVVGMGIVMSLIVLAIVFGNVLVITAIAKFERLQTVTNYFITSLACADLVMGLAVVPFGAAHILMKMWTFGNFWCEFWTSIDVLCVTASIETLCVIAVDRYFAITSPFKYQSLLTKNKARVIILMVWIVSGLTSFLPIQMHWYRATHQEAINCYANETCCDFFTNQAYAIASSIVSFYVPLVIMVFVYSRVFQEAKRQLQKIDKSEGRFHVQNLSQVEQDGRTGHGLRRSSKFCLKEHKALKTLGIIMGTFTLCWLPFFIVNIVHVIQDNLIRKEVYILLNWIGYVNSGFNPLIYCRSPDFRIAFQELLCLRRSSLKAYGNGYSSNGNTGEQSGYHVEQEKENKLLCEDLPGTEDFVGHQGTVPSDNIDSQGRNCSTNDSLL
Sequence of Gonadotropin-releasing hormone receptor (Homo sapiens) (P30968 whole entry, looked up): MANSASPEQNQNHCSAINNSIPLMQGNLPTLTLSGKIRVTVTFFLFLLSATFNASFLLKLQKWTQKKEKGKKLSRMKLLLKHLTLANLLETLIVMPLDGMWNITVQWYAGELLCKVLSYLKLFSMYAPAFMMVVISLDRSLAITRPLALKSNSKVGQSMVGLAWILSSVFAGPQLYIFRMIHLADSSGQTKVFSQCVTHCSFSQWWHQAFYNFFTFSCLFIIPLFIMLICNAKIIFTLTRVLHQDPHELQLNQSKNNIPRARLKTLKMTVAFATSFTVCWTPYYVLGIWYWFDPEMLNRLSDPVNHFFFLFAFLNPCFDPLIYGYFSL
Sequence of KiSS-1 receptor (Homo sapiens) (Q969F8 whole entry, looked up): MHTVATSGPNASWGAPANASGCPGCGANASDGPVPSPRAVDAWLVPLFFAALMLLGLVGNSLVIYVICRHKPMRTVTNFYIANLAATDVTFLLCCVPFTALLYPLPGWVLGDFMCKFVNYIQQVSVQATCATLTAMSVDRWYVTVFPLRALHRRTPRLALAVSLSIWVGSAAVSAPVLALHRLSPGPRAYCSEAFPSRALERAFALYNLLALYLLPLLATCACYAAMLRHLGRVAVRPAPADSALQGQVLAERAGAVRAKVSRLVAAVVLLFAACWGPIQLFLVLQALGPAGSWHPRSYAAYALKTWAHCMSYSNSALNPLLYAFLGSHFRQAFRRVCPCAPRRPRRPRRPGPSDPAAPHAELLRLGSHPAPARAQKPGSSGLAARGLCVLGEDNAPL
Sequence of D(2) dopamine receptor (Homo sapiens) (P14416 whole entry, looked up): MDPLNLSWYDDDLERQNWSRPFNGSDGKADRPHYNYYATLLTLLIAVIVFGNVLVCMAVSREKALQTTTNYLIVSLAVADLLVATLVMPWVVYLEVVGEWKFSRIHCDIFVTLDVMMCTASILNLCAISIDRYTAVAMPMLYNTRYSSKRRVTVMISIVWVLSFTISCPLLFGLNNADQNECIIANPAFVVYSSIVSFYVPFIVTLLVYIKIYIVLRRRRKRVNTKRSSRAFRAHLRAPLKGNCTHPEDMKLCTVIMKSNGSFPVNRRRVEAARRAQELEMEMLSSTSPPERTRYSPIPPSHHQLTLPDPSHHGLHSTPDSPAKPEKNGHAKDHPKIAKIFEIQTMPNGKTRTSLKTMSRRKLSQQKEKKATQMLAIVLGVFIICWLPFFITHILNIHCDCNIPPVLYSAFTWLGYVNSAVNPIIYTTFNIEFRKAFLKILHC
Sequence of 5-hydroxytryptamine receptor 2A (Homo sapiens) (P28223 whole entry, looked up): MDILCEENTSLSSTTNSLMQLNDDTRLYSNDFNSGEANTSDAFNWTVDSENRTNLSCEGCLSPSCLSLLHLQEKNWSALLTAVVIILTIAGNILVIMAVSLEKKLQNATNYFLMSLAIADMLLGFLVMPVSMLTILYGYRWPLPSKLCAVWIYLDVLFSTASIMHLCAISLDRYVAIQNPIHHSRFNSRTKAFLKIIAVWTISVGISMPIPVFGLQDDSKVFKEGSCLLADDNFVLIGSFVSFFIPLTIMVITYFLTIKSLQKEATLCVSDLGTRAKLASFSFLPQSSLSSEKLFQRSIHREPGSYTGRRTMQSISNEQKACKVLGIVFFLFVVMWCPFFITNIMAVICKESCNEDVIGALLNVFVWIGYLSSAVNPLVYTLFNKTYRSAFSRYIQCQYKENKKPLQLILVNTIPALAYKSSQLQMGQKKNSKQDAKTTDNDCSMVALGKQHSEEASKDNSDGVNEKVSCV
Sequence of Muscarinic acetylcholine receptor M1 (Homo sapiens) (P11229 whole entry, looked up): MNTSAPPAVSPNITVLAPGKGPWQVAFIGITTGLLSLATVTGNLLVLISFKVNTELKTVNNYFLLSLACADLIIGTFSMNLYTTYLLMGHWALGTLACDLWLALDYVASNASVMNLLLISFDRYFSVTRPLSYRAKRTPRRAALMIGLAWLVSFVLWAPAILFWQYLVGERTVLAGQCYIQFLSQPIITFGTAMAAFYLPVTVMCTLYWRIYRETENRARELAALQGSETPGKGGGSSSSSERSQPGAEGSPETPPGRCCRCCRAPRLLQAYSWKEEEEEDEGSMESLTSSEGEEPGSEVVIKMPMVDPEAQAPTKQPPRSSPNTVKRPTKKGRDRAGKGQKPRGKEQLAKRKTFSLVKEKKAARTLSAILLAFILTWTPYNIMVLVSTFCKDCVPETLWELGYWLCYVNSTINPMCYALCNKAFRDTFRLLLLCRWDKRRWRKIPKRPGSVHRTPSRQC

On to `CC(C)(C)c1ccccc1O`, for which the Potency entry in [1], in [2], in assay [3], in [4], in [5] and in assay [6] was “inactive” in each case. Also, the Potency result in [7], in assay [8], in [9], in assay [10], in assay [11] and in assay [12] was “inactive” each time. The Potency result in assay [13], in [14], in [15], in [16] and in assay [17] was “inactive” each time.
With `COP(=O)(OC)OC=C(Cl)Cl`, the Potency result in assay [1], in assay [3], in assay [4], in [5], in assay [6] and in [7] was “inactive” throughout. The Potency result in assay [12], in assay [13], in assay [14], in assay [15], in [16] and in assay [17] was “inactive” in each case. For the same compound, the Potency is 55 µM (active) and inactive in [2]; 412 nM (active) and inactive in assay [18].
In the case of `Clc1cccc(C(Cl)(Cl)Cl)n1`, the Potency entry in assay [1], in assay [2], in assay [3], in assay [4], in assay [19] and in [6] was “inactive” throughout. The Potency result in assay [18], in assay [7], in assay [20], in assay [8], in assay [9] and in assay [10] was “inactive” in each case. Besides, the Potency result in assay [11], in assay [12], in assay [13], in [14], in [15] and in assay [16] was “inactive” in each case. Moreover, in assay [17], the Potency result was “inactive”.
As for `Cc1ccc(N)cc1Cl`, the Potency entry in assay [1], in assay [2], in assay [3], in assay [4], in assay [5] and in assay [18] was “inactive” each time. Further, the Potency result in assay [7], in assay [8], in assay [9], in assay [10], in assay [11] and in assay [12] was “inactive” each time. Also, the Potency result in [13], in assay [14], in assay [15], in [16] and in [17] was “inactive” throughout.
As to `CCC(C)(CC)c1cc(NC(=O)c2c(OC)cccc2OC)on1`, the Potency result in assay [1], in assay [2], in assay [3], in [4], in [5] and in assay [6] was “inactive” throughout. Besides, the Potency result in assay [18], in assay [8], in assay [9], in [10], in [11] and in assay [13] was “inactive” in each case. Further, the Potency result in assay [14], in assay [16] and in assay [17] was “inactive” in each case.
`C[N+](C)(C)CC(=O)[O-]`: the Potency entry in [1], in [2], in [3], in assay [4], in [5] and in assay [18] was “inactive” in each case. Besides, the Potency entry in assay [7], in assay [8], in [9], in [10], in assay [11] and in assay [12] was “inactive” in each case. In addition, the Potency entry in [13], in assay [14], in assay [15], in [16] and in assay [17] was “inactive” each time.
For the compound `CC1CC(=O)O1` (centres undefined), the Potency entry in assay [1], in assay [2], in assay [3], in assay [4], in [5] and in assay [18] was “inactive” each time. The Potency result in assay [7], in [8], in assay [9], in assay [10], in [11] and in [12] was “inactive” in each case. In addition, the Potency entry in assay [13], in assay [14], in assay [15], in assay [16] and in assay [17] was “inactive” in each case.
`C#CCN(C)[C@H](C)Cc1ccccc1`: the Potency result in assay [1], in assay [2], in assay [3], in assay [4], in assay [5] and in assay [6] was “inactive” throughout. For the same compound, the Potency entry in assay [18], in assay [7], in assay [12], in assay [13], in assay [14] and in [15] was “inactive” in each case. Further, the Potency entry in assay [17] is “inactive”.

Values taken from PubChem BioAssay (Tox21).
